# In PubChem BioAssay (NCATS):
# Values joined by “and” are separate entries in the source; they are usually repeats but may differ in a detail not shown here. Equal entries are not always repeated. Inconclusive results are not listed. Where a call stands in place of a potency, no number is given. A number with no mark means an inactive call. Active and inactive are the calls of the source. Calls come from the whole dose curve; as a rule, active = well fitted curve in the direction sought with a large enough effect; inconclusive = small, poorly fitted or top-dose-only effect, or another doubt; inactive = no such curve, though single readings can be large; an effect the other way counts as inactive or inconclusive.
# What was measured:
# [1] = target: Calcium and integrin-binding protein 1 (Homo sapiens) (UniProt Q99828); assay: Primary qHTS for Identification of Calcium Integrin Binding Protein 1 (CIB1) Competitor (AID 1508620);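 note: GST tagged CIB1 binding a fluorescein labelled alphaIIb integrin peptide tracer; top concentration of the series differs between compounds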
# In short: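 Fluorescence polarization competition: GST-tagged CIB1 (1 uM final) preincubated with compound 15 min at room temperature, then FITC-labelled alphaIIb peptide (100 nM final) added. After 15 min at room temperature, polarization read at Ex 480/Em 540.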
# [2] = Primary qHTS for inhibitors of nuclear receptor binding SET domain protein 2 (NSD2) in an isogenic RCH-ACV NSD2 p.E1099K mutant (9B) (AID 1645876); note: nearly all actives have a fitted effect of over 70% in size; note: potency is the fitted concentration of half-maximal effect
# [3] = Primary qHTS for inhibitors of nuclear receptor binding SET domain protein 2 (NSD2) in an RCH-ACV wild type WT cells (2C) (AID 1645877); note: nearly all actives have a fitted effect of over 70% in size; note: potency is the fitted concentration of half-maximal effect
# Chain of Calcium and integrin-binding protein 1 (Homo sapiens) (Q99828 whole entry, looked up): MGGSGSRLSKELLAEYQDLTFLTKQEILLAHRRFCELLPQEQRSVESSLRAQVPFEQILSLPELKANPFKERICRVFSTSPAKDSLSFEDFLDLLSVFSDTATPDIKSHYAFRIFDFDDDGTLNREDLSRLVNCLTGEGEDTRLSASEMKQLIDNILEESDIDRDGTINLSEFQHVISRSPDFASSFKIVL
smiles,measurement,setting,value
CCC(C)/C=C(C)/C=C/c1cc2c(cn1)C(=O)C(C)(OC(C)=O)C(O)=C2Cl (stereo not given),Potency,[1],inactive
same,Potency,[2],inactive
CC1=CC2C(CC1OC1OC(CO)C(O)C(O)C1O)C(C)CC(=O)C2C(C)C (stereo not given),Potency,[1],inactive
same,Potency,[2],inactive
same,Potency,[3],inactive
CC(=O)O[C@@H]1[C@@H](CO)O[C@@](CO)(O[C@H]2O[C@H](COC(=O)/C=C/c3ccccc3)[C@@H](O)[C@H](O)[C@H]2O)[C@H]1O,Potency,[1],inactive
same,Potency,[2],inactive
same,Potency,[3],inactive
CC[C@H]1OC(=O)[C@](C)(F)C(=O)[C@H](C)[C@@H](O[C@@H]2O[C@H](C)C[C@H](N(C)C)[C@H]2O)[C@](C)(OC)C[C@@H](C)C(=O)[C@@H](C)[C@H]2N(CCCCn3cc(-c4cccc(N)c4)nn3)C(=O)O[C@]12C,Potency,[1],inactive
same,Potency,[2],20.5 µM (active)
O=C(O)c1cc2cccc([N+](=O)[O-])c2[nH]1,Potency,[1],inactive
same,Potency,[2],inactive
same,Potency,[3],inactive
FC(F)(F)c1cc(-c2ncn(/C=C\c3nnco3)n2)cc(C(F)(F)F)c1,Potency,[1],inactive
same,Potency,[2],2.3 µM (active)
CN1CCN(c2ccc(C(=O)Nc3n[nH]c4ccc(Cc5cc(F)cc(F)c5)cc34)c(NC3CCOCC3)c2)CC1,Potency,[1],inactive
same,Potency,[2],3.25 µM (active) and 4.68 µM (active) and 6.51 µM (active)
same,Potency,[3],3.65 µM (active) and 4.17 µM (active) and 6.51 µM (active)
O=C1CCC=CC1(O)C(=O)OCc1ccccc1O[C@@H]1O[C@H](CO)[C@@H](O)[C@H](O)[C@H]1O (stereo not given in full),Potency,[1],inactive
same,Potency,[2],12.6 µM (active)
CC1C(OC(=O)c2ccccc2)C(O)C2C(C(=O)O)=COC(OC3OC(CO)C(O)C(O)C3O)C12 (stereo not given),Potency,[1],inactive
same,Potency,[2],inactive
same,Potency,[3],inactive
C[C@@H]1C(=O)OC[C@H]2C(C(=O)O)=C[C@@H]3CC(C)(C)C[C@]312,Potency,[1],inactive
same,Potency,[2],inactive
same,Potency,[3],inactive
CC(C)C(NC(=O)c1ccc2ccccc2n1)C(=O)NC(CC(=O)O)C(=O)COc1c(F)cccc1F (stereo not given),Potency,[1],inactive
same,Potency,[2],inactive
same,Potency,[3],inactive
C=C1CCC2C(C)(C(=O)O)CCCC2(C)C1CC/C(=C\CO)CO (stereo not given),Potency,[1],inactive
same,Potency,[2],inactive
same,Potency,[3],inactive
C/C=C(\C)C(=O)OCC1OC(OC2OC(COC(=O)/C(C)=C/C)C(OC3OC(CO)C(OC(=O)/C(C)=C/C)C(OC(=O)/C(C)=C/C)C3O)C(O)C2O)C(O)C(O)C1OC1OC(CO)C(OC(=O)/C(C)=C/C)C(OC(=O)/C(C)=C/C)C1O (stereo not given),Potency,[1],inactive
same,"activity change, negative = viability loss",[2],-4.2% [at 9.23 µM]
CC(C)(C)C(=O)CN1C(=O)[C@H](NC(=O)Nc2cccc(C(=O)O)c2)CN(C2CCCCC2)c2ccccc21,Potency,[1],inactive
same,Potency,[2],inactive
same,Potency,[3],inactive
COc1cc(/C=C/C(=O)O[C@H]2[C@H](O)[C@@H](CO)O[C@@]2(CO)O[C@H]2O[C@H](CO)[C@@H](O)[C@H](O)[C@H]2O)ccc1O,Potency,[1],inactive
same,Potency,[2],inactive
same,Potency,[3],inactive
CC1=CC(=O)C(=C(C)C)CC2C1CCC2(C)O (stereo not given),Potency,[1],inactive
same,Potency,[2],inactive
same,Potency,[3],inactive
C[C@@H]1CC[C@]2(C(=O)O)CC[C@]3(C)C(=CCC4[C@@]5(C)CC[C@H](O)C(C)(C)C5C(O)C[C@]43C)[C@@H]2[C@]1(C)O (stereo not given in full),Potency,[1],inactive
same,Potency,[2],inactive
same,Potency,[3],inactive
CC(=O)OC1C[C@]2(C)C(O)CC(C)=C[C@H](OC(=O)c3ccc(O)cc3)C2[C@]1(O)C(C)C (stereo not given in full),Potency,[1],inactive
same,Potency,[2],inactive
same,Potency,[3],inactive
CC1=C(C(=O)O)/C(=C/CO[C@@H]2O[C@H](COC(=O)/C=C/c3ccc(O)cc3)[C@@H](O)[C@H](O)[C@H]2O)C(O)C1 (stereo not given in full),Potency,[1],inactive
same,Potency,[2],inactive
same,Potency,[3],inactive
CC1OC(OC2C(CO)OC(OCC3OC(OC(=O)C45CCC(C)(C)CC4C4=CCC6C7(C)CCC(OC8OC(CO)C(O)C(OC9OC(CO)C(O)C(O)C9O)C8O)C(C)(C)C7CCC6(C)C4(C)CC5)C(O)C(O)C3O)C(O)C2O)C(O)C(O)C1OC1OC(CO)C(O)C(O)C1O (stereo not given),"activity change, negative = inhibition",[1],-4.16% [at 12.4 µM]
same,"activity change, negative = viability loss",[2],-0.174% [at 9.23 µM]
same,"activity change, negative = cell killing",[3],-10.4% [at 9.23 µM]
O=C(O)CC(=O)OC[C@H]1O[C@@H](Oc2ccc3c(c2)OC[C@H]2c4cc5c(cc4O[C@@H]32)OCO5)[C@H](O)[C@@H](O)[C@@H]1O,Potency,[1],inactive
same,Potency,[2],inactive
same,Potency,[3],inactive
COc1c2c(c(C)c3c1C(=O)OC3)O[C@@]1(C)CC(O)C(C(C)(C)O)[C@](C)(CCC(=O)O)[C@H]1C2 (stereo not given in full),Potency,[1],inactive
same,Potency,[2],inactive
